Data as given in PubChem BioAssay (EPA / NIEHS).
Results filed as inconclusive are left out. The source made the active and inactive calls. How the source made its calls: active means hit-call score of the fitted dose curve at least 0.9, where 1 is the maximum; inconclusive means response in the unintended direction; inactive means score below 0.9.

Each compound was assayed against bovine Estrogen Receptor (ER), ESR1 (gene 407238) (UniProt P49884) (assay: NVS_NR_bER: NovaScreen (NVS) Nuclear Receptor Binding Assay for bovine Estrogen Receptor (ER) (AID 2283345);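 further: actives lower the bound radioligand count which means they displace the ER ligand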).
Sequence of bovine Estrogen Receptor (ER), ESR1 (gene 407238) (P49884 whole entry, looked up): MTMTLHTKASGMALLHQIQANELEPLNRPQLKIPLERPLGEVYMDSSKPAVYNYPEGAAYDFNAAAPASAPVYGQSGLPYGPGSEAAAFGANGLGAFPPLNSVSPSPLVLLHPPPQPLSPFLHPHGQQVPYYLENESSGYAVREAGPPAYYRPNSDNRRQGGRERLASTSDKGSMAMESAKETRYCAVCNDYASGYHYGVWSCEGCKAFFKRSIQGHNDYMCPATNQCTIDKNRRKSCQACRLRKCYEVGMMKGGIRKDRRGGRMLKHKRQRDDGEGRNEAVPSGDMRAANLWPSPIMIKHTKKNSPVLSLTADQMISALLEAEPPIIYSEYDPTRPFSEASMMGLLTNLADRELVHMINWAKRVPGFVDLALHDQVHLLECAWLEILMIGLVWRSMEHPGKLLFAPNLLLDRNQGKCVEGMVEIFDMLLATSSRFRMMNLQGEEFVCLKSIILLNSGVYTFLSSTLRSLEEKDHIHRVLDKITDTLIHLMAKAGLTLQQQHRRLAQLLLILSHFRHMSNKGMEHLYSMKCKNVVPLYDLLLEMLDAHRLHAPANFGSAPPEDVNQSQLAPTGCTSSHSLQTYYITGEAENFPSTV
How it was run: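 Bovine uterine membranes; tritiated or iodinated radioligand; competitive displacement; 18 h; scintillation read; DMSO negative control; 25 uM duplicates, then concentration series for actives.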
With `CCCCCCCCC=O` the outcome was “inactive”. In the case of `CCCc1c(OCCCOc2ccc(OCC(=O)O)cc2)ccc(C(C)=O)c1O`, the outcome is reported as “inactive”. `CCCCCCCCCC=O` was tested, and the outcome was “inactive”. With `c1cc(C(c2ccc(OCC3CO3)cc2)c2ccc(OCC3CO3)cc2)ccc1OCC1CO1` (stereo unspecified) the outcome was “inactive”. With `O=C(O)CCSCCC(=O)O` the outcome was “inactive”. With `CN(C)c1ccc(O)c2c1C[C@H]1C[C@H]3[C@H](N(C)C)C(=O)C(C(N)=O)=C(O)[C@@]3(O)C(=O)C1=C2O` the outcome was “inactive”. `C#C[C@]1(O)CC[C@H]2[C@@H]3CCC4=Cc5oncc5C[C@]4(C)[C@H]3CC[C@@]21C` was tested, and the outcome was “inactive”. In the case of `NNc1nc(-c2ccc(N)cc2)cs1`, the outcome is reported as “inactive”. In the case of `O=Nc1ccc(Nc2ccccc2)cc1`, the outcome is reported as “inactive”. In the case of `Cc1cc(C2(c3cc(C)c(O)cc3C)OS(=O)(=O)c3ccccc32)c(C)cc1O`, the AC50 is reported as 10.6 µM (active). `NC(=O)Nc1ccc(Cl)cc1` was tested, and the outcome was “inactive”. With `Nc1cccc(S(=O)(=O)c2cccc(N)c2)c1` the outcome was “inactive”. `CC(C)=CCO` was tested, and the outcome was “inactive”. For `CC(=O)[C@H]1CC[C@H]2[C@@H]3CC=C4C[C@@H](O)CC[C@]4(C)[C@H]3CC[C@]12C`, the outcome was “inactive”. With `CC(C)(C)C(=O)c1ccccc1` the outcome was “inactive”. With `CNCCCC12CCC(c3ccccc31)c1ccccc12` the outcome was “inactive”. With `CC(C)C(C)(C)C(C)(C)C(C)(C)S` the outcome was “inactive”. With `CC(C)c1cccc(O)c1` the outcome was “inactive”. `C=CC(=O)OCC(O)COc1ccccc1` (stereo unspecified) was tested, and the outcome was “inactive”. With `CC1=CCC2C(C1)C2(C)C` (stereo unspecified) the outcome was “inactive”.

Each compound was assayed against chimpanzee Androgen Receptor (AR), AR (gene 747460) (UniProt O97775) (assay: NVS_NR_cAR: NovaScreen (NVS) Nuclear Receptor Binding Assay for chimpanzee Androgen Receptor (AR) (AID 2283346);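 further: radioligand displacement from AR measured by scintillation counting in a cell-free assay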).
Sequence of chimpanzee Androgen Receptor (AR), AR (gene 747460) (O97775 whole entry, looked up): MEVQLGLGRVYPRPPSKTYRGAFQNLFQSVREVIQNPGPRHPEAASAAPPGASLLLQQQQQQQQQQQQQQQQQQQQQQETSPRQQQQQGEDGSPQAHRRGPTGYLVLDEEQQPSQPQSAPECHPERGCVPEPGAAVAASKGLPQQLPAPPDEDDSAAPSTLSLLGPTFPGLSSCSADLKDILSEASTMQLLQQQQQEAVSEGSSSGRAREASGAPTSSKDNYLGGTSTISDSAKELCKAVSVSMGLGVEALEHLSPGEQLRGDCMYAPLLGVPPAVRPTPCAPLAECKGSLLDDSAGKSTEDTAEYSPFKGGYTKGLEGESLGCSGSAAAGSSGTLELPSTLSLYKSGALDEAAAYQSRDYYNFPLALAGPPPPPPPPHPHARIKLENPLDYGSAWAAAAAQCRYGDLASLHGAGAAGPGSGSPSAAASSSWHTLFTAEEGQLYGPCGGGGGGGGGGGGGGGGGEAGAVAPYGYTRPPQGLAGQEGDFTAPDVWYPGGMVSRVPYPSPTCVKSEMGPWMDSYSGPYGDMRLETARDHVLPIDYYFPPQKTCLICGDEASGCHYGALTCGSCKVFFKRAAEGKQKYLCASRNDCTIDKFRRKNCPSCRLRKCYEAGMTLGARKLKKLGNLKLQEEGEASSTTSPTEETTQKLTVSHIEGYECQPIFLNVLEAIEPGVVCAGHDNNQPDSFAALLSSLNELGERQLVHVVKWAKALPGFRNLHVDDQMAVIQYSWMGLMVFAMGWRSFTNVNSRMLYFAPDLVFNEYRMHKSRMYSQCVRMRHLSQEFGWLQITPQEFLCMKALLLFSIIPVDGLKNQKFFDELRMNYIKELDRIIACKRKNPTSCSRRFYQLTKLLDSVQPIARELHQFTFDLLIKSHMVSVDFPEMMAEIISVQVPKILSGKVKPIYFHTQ
How it was run: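 Cell-free radioligand displacement using receptor protein extracted from Sf9/Sf21 cells; bound radioligand measured by scintillation counting 72 hours after chemical dosing. Loss of signal versus DMSO baseline indicates binding; primary screen single-concentration in duplicate at 25 uM, actives followed in concentration series.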
In the case of `CCCCCCCCCCCCCCCC(=O)OC[C@H](O)[C@H]1OC(=O)C(O)=C1O`, the outcome is reported as “inactive”. For `CC(=O)O[C@]1(C(C)=O)CC[C@H]2[C@@H]3C[C@H](C)C4=CC(=O)CC[C@]4(C)[C@H]3CC[C@@]21C`, the AC50 was 0.422 µM (active). With `Cc1ccc(C(C)C)cc1O` the AC50 was 10.6 µM (active). In the case of `O=C1OC2(c3cc(Br)c(O)c(Br)c3Oc3c2cc(Br)c(O)c3Br)c2c(Cl)c(Cl)c(Cl)c(Cl)c21`, the outcome is reported as “inactive”. `C#C[C@]1(O)CC[C@H]2[C@@H]3CCC4=Cc5oncc5C[C@]4(C)[C@H]3CC[C@@]21C` was tested, and the outcome was “inactive”. In the case of `O=Nc1ccc(Nc2ccccc2)cc1`, the outcome is reported as “inactive”. For `O=c1[nH]nnc2ccccc12`, the outcome was “inactive”. For `C=CC(C)(O)CCC=C(C)CCC=C(C)C` (stereo unspecified), the outcome was “inactive”. In the case of `CCN(CC)c1ccc(C(=C2C=CC(=[N+](CC)CC)C=C2)c2ccc(S(=O)(=O)O)cc2S(=O)(=O)[O-])cc1`, the outcome is reported as “inactive”. `CC(C)=CCCC(C)=CCCC(C)=CCO` was tested, and the outcome was “inactive”. `O=C1C(c2[nH]c3ccc(S(=O)(=O)O)cc3c2O)=Nc2ccc(S(=O)(=O)O)cc21` was tested, and the outcome was “inactive”.
